Assay results from PubChem BioAssay (NCATS).
Inconclusive results are not listed. The source made the active and inactive calls. Calls come from the whole dose curve; as a rule, active = well fitted cell-killing curve with a large enough effect; inconclusive = small, poorly fitted or top-dose-only effect, or effect the other way; inactive = flat fitted curve, though single readings scatter.

system: Tov112D; assay: Primary qHTS to identify gynecologic anti-cancer compounds using libraries of approved drugs and bioactive compounds (AID 1345084); settings: Gynecologic cancer cell panel viability, ATPlite luminescence, 48 h; series mostly up to 57.5 µM; activity change, negative = cytotoxicity: at the top concentration; note: nearly all actives have a fitted effect of over 55% in size
How it was run: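 Measured: luminescence after ATPlite addition (15 min, RT). Exposure: 48 h, 37 C, 5% CO2.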
% is set by controls: 0 for no effect and ±100 for the full control effect; potency is the fitted concentration of half-maximal effect.

Row | SMILES | activity change, negative = cytotoxicity | Potency
1 | CN(Cc1cccc(-c2ccncc2)c1)C(=O)Oc1ccc(-c2ccc(C(N)=O)cc2)cc1 | -2.29% (inactive) | 
2 | CN(C(=O)C(c1ccccc1)c1ccccc1)[C@H](CN1CC[C@H](O)C1)c1ccccc1 | -8.23% (inactive) | 
3 | C/C=C(\C)C(=O)OC1CC2C(CC=C3CC(OC4CC(OC)C(OC5CC(OC)C(OC6CC(OC)C(OC7CC(OC)C(O)C(C)O7)C(C)O6)C(C)O5)C(C)O4)CCC32C)C2(O)CCC(C(C)=O)C12C (stereo not given) | -0.393% [at 11.6 µM] (inactive) | 
4 | CN=C(NS(=O)(=O)c1ccc(Cl)cc1)N1C[C@H](c2ccccc2)C(c2ccc(Cl)cc2)=N1 | -0.0783% (inactive) | 
5 | COC1CC(O[C@H]2CC[C@@]3(C)C(CCC4C3CC[C@]3(C)C(C5=CC(=O)OC5)CCC43O)C2)OC(C)C1OC1OC(COC2OC(CO)C(O)C(O)C2O)C(O)C(O)C1O (stereo not given in full) |  | 0.794 µM (active)
6 | C[C@@H]1O[C@@H](OC2CCC3(C=O)C(CCC4C3CCC3(C)C(C5=CC(=O)OC5)C(O)CC43O)C2)[C@H](O)[C@H](O)[C@H]1O[C@@H]1O[C@H](CO)[C@@H](O)[C@H](O)[C@H]1O (stereo not given in full) |  | 3.16 µM (active)
7 | Cc1c(N[C@@H](c2nnc(-c3ccc(C#N)cc3)o2)[C@H](C)O)ccc(C#N)c1Cl | 4.29% (inactive) | 
8 | CC12CCC3C(C1)c1c(cc(O)c(C(=O)c4ccccc4)c1OC3(C)C)O2 (stereo not given) | -10.1% [at 38.5 µM] (inactive) | 
9 | C=C1C(=O)CC2OC2(C)CC2OC(=O)C(=C)C2C(O)C1OC(=O)/C(C)=C\C (stereo not given) | -5.61% [at 38.5 µM] (inactive) | 
10 | CN1C(=O)[C@@H](Cc2c[nH]c3ccccc23)N=C(c2ccccc2F)c2ccccc21 | -1.25% (inactive) | 
11 | CCCCCCC1C(=O)O[C@H](C)[C@H](NC(=O)c2cccc(NC=O)c2O)C(=O)O[C@@H](C)[C@@H]1OC(=O)CC(C)C (stereo not given in full) | -27.9% (inactive) | 
12 | c1ccc([C@@H]2C[C@H]2NC2CCNCC2)cc1 | -15.4% (inactive) | 
13 | CC(C)[C@H]1OC(=O)[C@H](Cc2ccccc2)N(C)C(=O)[C@@H](C(C)C)OC(=O)[C@H](Cc2ccccc2)N(C)C(=O)[C@@H](C(C)C)OC(=O)[C@H](Cc2ccccc2)N(C)C1=O | -20.5% [at 25.3 µM] (inactive) | 
14 | C=C1C2(C)CC3C(C)(O)C4=CC(=O)OC(C)(C)C4=CCC3(C)C13C(=O)OC(C)C3(O)C2=O (stereo not given) | -0.0646% [at 25.3 µM] (inactive) | 
15 | CN(C)[C@@H]1C(=O)C(C(N)=O)=C(O)[C@@]2(O)C(=O)C3=C(O)c4c(O)ccc(Cl)c4[C@@](C)(O)C3C[C@@H]12 (stereo not given in full) | 11.8% (inactive) | 
16 | CN1CCC2=C(C1)c1ccccc1Cc1ccccc12 | 6.88% (inactive) | 
17 | C=C(C)C(=O)O[C@H]1[C@@H]2[C@H](C)C(=O)O[C@@H]2C[C@@H](C)[C@@H]2C=CC(=O)[C@]21C |  | 8.91 µM (active)
18 | CCOc1ccc(Oc2ccc(OCc3cc(F)ccc3F)cc2)c(N)c1 | 4.12% (inactive) | 
19 | CCN1C[C@]2(COC)CC[C@H](O)[C@@]34C5C[C@@H]6[C@@H](OC)C[C@@](OC(C)=O)(C5[C@@H]6OC(C)=O)[C@H]([C@H](OC)C23)[C@@H]14 (stereo not given in full) | -6.91% [at 25.3 µM] (inactive) | 
20 | CC(C)[C@H](NC(=O)c1nn(Cc2ccc(F)cc2)c2ccccc12)C(N)=O | 2.29% (inactive) | 
21 | CCCN(CCC)[C@@H]1CCc2ccc3[nH]c(C#N)cc3c2C1 | 6.19% (inactive) | 
22 | Cc1ccc2c(c1)[C@H]1CN(C)CC[C@H]1N2C(=O)CSc1nnnn1-c1ccc(Cl)cc1 | 11.1% (inactive) | 
23 | C[C@]12CC[C@H](O)C[C@@H]1CC[C@@H]1[C@@H]2CC[C@]2(C)C(=O)CC[C@@H]12 | 4.35% (inactive) | 
24 | CC(=O)OC[C@]12[C@H](OC(C)=O)C(=O)[C@@H]3[C@@H](O)[C@@]14O[C@@]3(C)COC(=O)c1cccnc1[C@@H](C)[C@H](C)C(=O)O[C@@H]([C@H](OC(C)=O)[C@@H]2OC(C)=O)[C@]4(C)O | 3.99% [at 25.3 µM] (inactive) | 
25 | C#C[C@]1(O)CC[C@H]2[C@@H]3CC[C@H]4Cc5nc6nc7ccccc7n6cc5C[C@]4(C)[C@H]3CC[C@@]21C | -14.8% (inactive) | 
26 | CN1C(=O)N(c2ccc(C#N)c(C(F)(F)F)c2)C(=O)[C@@]1(CO)c1ccccc1 | 5.12% (inactive) | 
27 | CCCCCn1cc(C(=O)Oc2cccc3cccnc23)c2ccccc21 | 0.469% (inactive) | 
28 | C[C@]12CC[C@H](O)C[C@@]1(O)CC[C@@H]1[C@@H]2CC[C@]2(C)[C@@H](c3ccc(=O)oc3)CC[C@]12O | 3.5% (inactive) | 
29 | COC(=O)C12C(=O)C(C)(O)C(=O)C1(C)C(C)=CC1C34CCC(OC3=O)C(C)(C)C4CCC12C (stereo not given) | -19.1% [at 25.3 µM] (inactive) | 
30 | CN1Cc2c(ccc3c2OCO3)[C@@H]2[C@H]1c1cc3c(cc1C[C@@H]2O)OCO3 |  | 3.55 µM (active)
